# Experimental data taken from PubChem BioAssay (NCI).
# Compounds without any hit were thinned out: in the full panel of roughly 79,000, 15% have a hit. Unmarked numbers belong to inactive results. Activity calls are given as the source filed them. Cut-off read from the data, not from the text of the source: active = growth inhibition above about 70%; inactive = the rest.
# Experiments:
# [1] = NCI Yeast Anticancer Drug Screen. Data for the rad52 strain (AID 147);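 note: 0% = growth of vehicle-treated control cultures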; details: S. cerevisiae rad52 mutant growth inhibition, hits give high values
# Procedure, shortened: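 Read-out: growth inhibition versus vehicle-treated controls. Cells were a DNA repair-deficient yeast strain treated with compounds.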
# [2] = NCI Yeast Anticancer Drug Screen. Data for the wt1 strain (AID 149);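 note: 0% = growth of vehicle-treated wt1 cultures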; details: S. cerevisiae wt1 strain (SPY 50644) growth inhibition, hits give high values
# Procedure, shortened: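 wt1 yeast, compound-treated; % growth inhibition vs vehicle control.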
# [3] = NCI Yeast Anticancer Drug Screen. Data for the rad50EPP+ strain (AID 151);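 note: 0% = growth of vehicle-treated control cultures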; details: S. cerevisiae rad50 mutant strain, hits give high values
# Procedure, shortened: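 Growth inhibition read against vehicle controls in rad50EPP+ yeast, a strain altered in DNA damage repair, after compound exposure.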
# [4] = NCI Yeast Anticancer Drug Screen. Data for the mgt1 strain (AID 153); details: S. cerevisiae mgt1 mutant growth inhibition, hits give high values
# Procedure, shortened: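 mgt1 yeast grown with test compound; read-out is growth inhibition versus vehicle-treated cultures.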
# [5] = NCI Yeast Anticancer Drug Screen. Data for the rad50 strain (AID 155);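 note: 0% = growth of vehicle-only cultures of the same strain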; details: S. cerevisiae rad50 strain growth inhibition, hits give high values
# Procedure, shortened: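 Genetically altered yeast (DNA repair pathway); compound treatment; growth inhibition vs vehicle ctrl.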
# [6] = NCI Yeast Anticancer Drug Screen. Data for the mec2-1 strain (AID 157); details: S. cerevisiae mec2-1 strain, hits give high values
# Procedure, shortened: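 Yeast mec2-1 mutant treated with compound. Readout: growth inhibition vs vehicle controls.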
# [7] = NCI Yeast Anticancer Drug Screen. Data for the rad14 strain (AID 159);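 note: 0% = growth of vehicle-treated control cultures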; details: S. cerevisiae rad14 strain growth inhibition, hits give high values
# Procedure, shortened: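 Test compounds were applied to a repair-deficient yeast strain. Its growth was then compared with that of cultures given vehicle alone, and inhibition was expressed relative to those controls.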
# [8] = NCI Yeast Anticancer Drug Screen. Data for the sgs1 mgt1 strain (AID 161);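 note: 0% = growth of cultures given vehicle only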; details: S. cerevisiae sgs1 mgt1 strain, hits give high values
# Procedure, shortened: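 Genetically altered yeast, compound exposure, growth inhibition relative to vehicle.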
# [9] = NCI Yeast Anticancer Drug Screen. Data for the CLN2oe strain (AID 163);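 note: 0% = growth of vehicle-only control cultures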; details: S. cerevisiae CLN2oe strain, hits give high values
# Procedure, shortened: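 Read-out: yeast growth inhibition, expressed relative to vehicle-only controls. The strain bears an engineered cell-cycle alteration.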
# [10] = NCI Yeast Anticancer Drug Screen. Data for the cln2 rad14 strain (AID 165);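 note: 0% = growth equal to vehicle treated cultures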; details: S. cerevisiae cln2 rad14 strain, hits give high values
# Procedure, shortened: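 cln2 rad14 yeast strain; compound exposure; growth inhibition read vs vehicle controls.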
# [11] = NCI Yeast Anticancer Drug Screen. Data for the bub3 strain (AID 167); details: S. cerevisiae bub3 mutant strain, hits give high values
# Procedure, shortened: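 Yeast carrying a defined mutation is treated with each compound, and growth is compared with that of vehicle-exposed cells to give inhibition.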
# [12] = NCI Yeast Anticancer Drug Screen. Data for the wt2 strain (AID 169);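 note: 0% = growth of vehicle-treated yeast cultures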; details: S. cerevisiae wt2 strain growth inhibition, hits give high values
# Procedure, shortened: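 Read-out: growth inhibition versus vehicle-treated control cultures after compound exposure of the yeast strain.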
# [13] = NCI Yeast Anticancer Drug Screen. Data for the mlh1 strain (AID 171);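 note: 0% = growth of vehicle-treated control cultures of the same strain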; details: S. cerevisiae mlh1 strain growth inhibition, hits give high values
# Procedure, shortened: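 Read-out: growth inhibition versus vehicle controls. Strain: engineered yeast with a defined DNA repair or cell cycle defect, compound-treated.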
# [14] = NCI Yeast Anticancer Drug Screen. Data for the sgs1 strain (AID 173);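 note: 0% = growth of vehicle-only control cultures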; details: S. cerevisiae sgs1 mutant, hits give high values
# Procedure, shortened: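 Read-out: yeast growth inhibition relative to vehicle controls, following compound exposure of a strain with a defined DNA repair/cell cycle alteration.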
# [15] = NCI Yeast Anticancer Drug Screen. Data for the mlh1 rad18 strain (AID 175); details: S. cerevisiae mlh1 rad18 strain growth inhibition, hits give high values
# Procedure, shortened: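 Yeast w/ defined DNA-repair lesions; compound exposure; growth vs vehicle controls → % inhibition.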
# [16] = NCI Yeast Anticancer Drug Screen. Data for the rad18 strain (AID 177); details: S. cerevisiae rad18 mutant growth inhibition, hits give high values
# Procedure, shortened: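 Readout: growth inhibition vs vehicle controls. Cells: genetically altered yeast strain, DNA repair defect.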
# [17] = at 5.0 µM (retest, dose inferred, filed as 0.5)
# [18] = at 50.0 µM (retest, dose inferred, filed as 5.0)
structure (smiles),measurement,setting,value
O=C(NOC(=O)c1ccc([N+](=O)[O-])cc1)c1ccc(Cl)cc1,growth inhibition,[1]; at 1.2 µM,-1%
same,growth inhibition,[1]; at 3.7 µM,4%
same,growth inhibition,[1]; at 11.0 µM,31%
same,growth inhibition,[1]; at 33.0 µM,89% (active)
same,growth inhibition,[1]; at 100.0 µM,97% (active)
same,growth inhibition,[2]; at 1.2 µM,-30%
same,growth inhibition,[2]; at 3.7 µM,-31%
same,growth inhibition,[2]; at 11.0 µM,-9%
same,growth inhibition,[2]; at 33.0 µM,84% (active)
same,growth inhibition,[2]; at 100.0 µM,96% (active)
same,growth inhibition,[3]; at 1.2 µM,-19%
same,growth inhibition,[3]; at 3.7 µM,23%
same,growth inhibition,[3]; at 11.0 µM,68%
same,growth inhibition,[3]; at 33.0 µM,85% (active)
same,growth inhibition,[3]; at 100.0 µM,94% (active)
same,growth inhibition,[4]; at 1.2 µM,-58%
same,growth inhibition,[4]; at 3.7 µM,-33%
same,growth inhibition,[4]; at 11.0 µM,1%
same,growth inhibition,[4]; at 33.0 µM,90% (active)
same,growth inhibition,[4]; at 100.0 µM,97% (active)
same,growth inhibition,[5]; at 1.2 µM,-36%
same,growth inhibition,[5]; at 3.7 µM,-40%
same,growth inhibition,[5]; [17],6%
same,growth inhibition,[5]; at 11.0 µM,10%
same,growth inhibition,[5]; at 33.0 µM,83% (active)
same,growth inhibition,[5]; [18],89% (active)
same,growth inhibition,[5]; at 50.0 µM,92.4% (active)
same,growth inhibition,[5]; at 100.0 µM,95% (active)
same,growth inhibition,[6]; at 1.2 µM,-84%
same,growth inhibition,[6]; at 3.7 µM,-64%
same,growth inhibition,[6]; [17],-4%
same,growth inhibition,[6]; at 11.0 µM,-15%
same,growth inhibition,[6]; at 33.0 µM,82% (active)
same,growth inhibition,[6]; [18],93% (active)
same,growth inhibition,[6]; at 50.0 µM,92.7% (active)
same,growth inhibition,[6]; at 100.0 µM,97% (active)
same,growth inhibition,[7]; at 1.2 µM,-52%
same,growth inhibition,[7]; at 3.7 µM,-27%
same,growth inhibition,[7]; at 11.0 µM,-7%
same,growth inhibition,[7]; at 33.0 µM,88% (active)
same,growth inhibition,[7]; at 100.0 µM,97% (active)
same,growth inhibition,[8]; [17],10%
same,growth inhibition,[8]; [18],94% (active)
same,growth inhibition,[8]; at 50.0 µM,91.3% (active)
same,growth inhibition,[9]; at 1.2 µM,-18%
same,growth inhibition,[9]; at 3.7 µM,6%
same,growth inhibition,[9]; at 11.0 µM,15%
same,growth inhibition,[9]; at 33.0 µM,80% (active)
same,growth inhibition,[9]; at 100.0 µM,98% (active)
same,growth inhibition,[10]; [17],36%
same,growth inhibition,[10]; [18],96% (active)
same,growth inhibition,[10]; at 50.0 µM,89% (active)
same,growth inhibition,[11]; at 1.2 µM,-19%
same,growth inhibition,[11]; at 3.7 µM,-18%
same,growth inhibition,[11]; [17],0%
same,growth inhibition,[11]; at 11.0 µM,-4%
same,growth inhibition,[11]; at 33.0 µM,67%
same,growth inhibition,[11]; [18],89% (active)
same,growth inhibition,[11]; at 50.0 µM,90% (active)
same,growth inhibition,[11]; at 100.0 µM,95% (active)
same,growth inhibition,[12]; at 1.2 µM,-47%
same,growth inhibition,[12]; at 3.7 µM,-27%
same,growth inhibition,[12]; at 11.0 µM,11%
same,growth inhibition,[12]; at 33.0 µM,87% (active)
same,growth inhibition,[12]; at 100.0 µM,97% (active)
same,growth inhibition,[13]; at 1.2 µM,-35%
same,growth inhibition,[13]; at 3.7 µM,-35%
same,growth inhibition,[13]; at 11.0 µM,-1%
same,growth inhibition,[13]; at 33.0 µM,89% (active)
same,growth inhibition,[13]; at 100.0 µM,96% (active)
same,growth inhibition,[14]; at 1.2 µM,-39%
same,growth inhibition,[14]; at 3.7 µM,-17%
same,growth inhibition,[14]; at 11.0 µM,48%
same,growth inhibition,[14]; at 33.0 µM,88% (active)
same,growth inhibition,[14]; at 100.0 µM,95% (active)
same,growth inhibition,[15]; [17],14%
same,growth inhibition,[15]; [18],96% (active)
same,growth inhibition,[15]; at 50.0 µM,89.7% (active)
same,growth inhibition,[16]; at 1.2 µM,-11%
same,growth inhibition,[16]; at 3.7 µM,2%
same,growth inhibition,[16]; at 11.0 µM,43%
same,growth inhibition,[16]; at 33.0 µM,90% (active)
same,growth inhibition,[16]; at 100.0 µM,96% (active)
